# From PubChem BioAssay AID1022 (Emory University Molecular Libraries Screening Center, 2008)
# Screen size: about 220,000 compounds; about 3,300 (1.5%) were called active.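 How the source made its calls: active means compounds that cut the protein-peptide binding signal by more than 50% relative to plate controls in a single-dose test; inactive means the rest.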 This excerpt belongs to a sample that is enriched for actives.
# Target: Induced myeloid leukemia cell differentiation protein Mcl-1 (Homo sapiens) (UniProt Q07820)
# Sequence (Q07820 whole entry, looked up): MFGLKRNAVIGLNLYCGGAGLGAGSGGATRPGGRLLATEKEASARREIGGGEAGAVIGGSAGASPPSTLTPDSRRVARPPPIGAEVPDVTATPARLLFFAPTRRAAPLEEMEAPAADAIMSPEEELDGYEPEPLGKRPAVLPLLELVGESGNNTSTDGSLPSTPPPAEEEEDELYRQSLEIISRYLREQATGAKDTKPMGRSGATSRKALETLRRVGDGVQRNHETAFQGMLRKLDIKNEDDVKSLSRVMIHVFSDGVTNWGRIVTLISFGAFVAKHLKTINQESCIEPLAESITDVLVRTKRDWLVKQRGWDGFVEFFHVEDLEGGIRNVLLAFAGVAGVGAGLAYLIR
# Assay: disruptors of Mcl-1 and Noxa BH3 peptide – biochemical, TR-FRET, 1536-well, primary screen (AID 1022);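 further: His-tagged Mcl-1 with rhodamine Noxa BH3 peptide and terbium anti-His antibody; 0% = Mcl-1 plus Noxa peptide wells and 100% = peptide-only wells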
# Conditions: TR-FRET Mcl-1/Noxa peptide binding, 2 h; at 21.7 µM; hits give high values
row,SMILES,inhibition
1,O=C1NC(=O)N(Cc2ccco2)C(=O)/C1=C\c1ccc(-c2ccc(F)cc2)o1,69.5% (active)
2,O=C1NC(=O)N(Cc2ccco2)C(=O)/C1=C\c1cccn1CCOc1ccccc1,3.37% (inactive)
3,CCCCC(=O)N/N=C/c1c(O)n(-c2ccccc2)c(=O)[nH]c1=O,-147% (inactive)
4,O=C1NC(=O)N(c2ccccc2)C(=O)/C1=C/c1ccc([N+](=O)[O-])s1,45.5% (inactive)
5,O=C1NC(=O)N(CCc2ccc(F)cc2)C(=O)/C1=C/C=C/c1ccccc1,6.31% (inactive)
6,CN(C)CC1CCCCC1=O (stereo not given),21.8% (inactive)
7,Cc1cc(/C=C2/C(=O)NC(=O)N(Cc3ccco3)C2=O)c(C)n1-c1ccc(C(=O)O)cc1,27.4% (inactive)
8,COc1cccc(CN2CCCC(C(=O)c3ccccc3SC)C2)c1O (stereo not given),16.2% (inactive)
9,CSc1ccc(C(=O)C2CCCN(Cc3ccn[nH]3)C2)cc1 (stereo not given),16.2% (inactive)
10,O=c1[nH]c(=O)n(CCc2ccccc2)c(O)c1/C=N/N1CCOCC1,6.09% (inactive)
11,c1cc2c(cc1[C@H]1OC[C@H]3[C@@H]1CO[C@@H]3c1ccc3c(c1)OCO3)OCO2,1.72% (inactive)
12,Cc1cccc(N2C(=O)NC(=O)/C(=C\c3cnn(-c4ccccc4)c3)C2=O)c1,29.4% (inactive)
13,Cc1c(C(=O)O)cccc1-n1c(C)cc(/C=C2\C(=O)NC(=O)N(c3ccc4c(c3)OCO4)C2=O)c1C,14.7% (inactive)
14,CNC(=O)O/N=C(\N)Cc1csc2ccccc12,-19.1% (inactive)
15,CCCCCCCCCCCCn1ccc(=N)cc1,2.41% (inactive)
16,O=C1NC(=O)N(c2ccc(F)cc2)C(=O)/C1=C/c1ccc2c(c1)CCCN2Cc1ccccc1,67.7% (active)
17,O=C(O)CCn1cc(C=C2C(=O)NC(=S)NC2=O)c(-c2cccc(Br)c2)n1,93.9% (active)
18,Cc1ccc(-n2c(O)c(C=NCC3CCCO3)c(=O)[nH]c2=O)c(C)c1 (stereo not given),-16.8% (inactive)
19,COc1cccc(N2C(=O)NC(=O)/C(=C\c3ccc([N+](=O)[O-])s3)C2=O)c1,59.7% (active)
20,CCOc1cccc(=NC2CCCCC2)c2c(C)[nH]c(C)c12,23.3% (inactive)
